{"source": "paper PMC4336329", "about": "(PLoS ONE, 2015)", "note": "The whole screen tested about 310,000 compounds, of which about 2,200 (0.71%) showed an effect of 50% or more. Effects have a minus sign here. The sample as a whole holds a higher share of strong results than the screen did."}
{"target": "human ether-à-go-go-related gene (hERG) potassium channel (human, UniProt Q12809)", "sequence (Q12809 whole entry, looked up)": "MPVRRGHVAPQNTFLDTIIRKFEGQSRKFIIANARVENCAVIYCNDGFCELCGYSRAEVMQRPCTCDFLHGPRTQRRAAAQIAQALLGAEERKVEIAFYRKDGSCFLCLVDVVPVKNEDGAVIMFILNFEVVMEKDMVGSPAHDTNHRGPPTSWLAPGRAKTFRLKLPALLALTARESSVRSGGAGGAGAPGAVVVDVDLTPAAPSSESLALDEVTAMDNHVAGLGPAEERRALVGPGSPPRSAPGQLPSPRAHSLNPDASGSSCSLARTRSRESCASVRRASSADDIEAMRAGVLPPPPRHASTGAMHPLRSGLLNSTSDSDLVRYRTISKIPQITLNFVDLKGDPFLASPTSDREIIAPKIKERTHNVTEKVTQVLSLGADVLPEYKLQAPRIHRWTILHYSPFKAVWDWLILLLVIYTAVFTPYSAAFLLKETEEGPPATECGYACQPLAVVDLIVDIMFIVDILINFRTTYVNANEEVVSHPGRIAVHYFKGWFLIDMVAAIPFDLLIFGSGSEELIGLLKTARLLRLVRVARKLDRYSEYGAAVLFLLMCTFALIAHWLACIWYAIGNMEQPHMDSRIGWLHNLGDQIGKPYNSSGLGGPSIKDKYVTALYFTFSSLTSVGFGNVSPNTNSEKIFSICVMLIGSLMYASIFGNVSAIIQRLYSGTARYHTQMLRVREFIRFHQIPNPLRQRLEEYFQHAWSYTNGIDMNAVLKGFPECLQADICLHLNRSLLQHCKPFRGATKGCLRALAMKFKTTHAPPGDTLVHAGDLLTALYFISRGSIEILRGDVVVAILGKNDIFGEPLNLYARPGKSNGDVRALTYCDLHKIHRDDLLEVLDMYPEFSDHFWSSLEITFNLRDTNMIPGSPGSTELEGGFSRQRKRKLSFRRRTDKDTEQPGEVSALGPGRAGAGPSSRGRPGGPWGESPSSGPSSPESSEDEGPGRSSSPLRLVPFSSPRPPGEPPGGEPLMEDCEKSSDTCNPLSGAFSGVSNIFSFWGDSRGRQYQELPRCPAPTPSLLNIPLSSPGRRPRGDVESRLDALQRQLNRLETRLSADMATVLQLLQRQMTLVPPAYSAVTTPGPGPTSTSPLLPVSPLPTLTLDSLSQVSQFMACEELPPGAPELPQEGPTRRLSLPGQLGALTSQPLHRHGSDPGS", "assay": "primary screen, population patch clamp on CHO cells stably expressing hERG; higher = less effect of the substance", "units": {"hERG current change (%, negative = inhibition) at 1uM": "%"}}
{"smiles": "CCCCn1c(SCC(=O)NC2CCCC2)nc2ccccc2c1=O", "hERG current change (%, negative = inhibition) at 1uM": 4.94}
{"smiles": "O=C(c1ccc2c(=O)n(CC3CCCO3)c(=S)[nH]c2c1)N1CCN(c2ccccc2)CC1", "note": "(stereo not shown)", "hERG current change (%, negative = inhibition) at 1uM": 3.81}
{"smiles": "O=C(Nc1ccnn1C1CCN(Cc2ccccc2)CC1)c1ccccc1Cl", "hERG current change (%, negative = inhibition) at 1uM": -53.1}
{"smiles": "CCOCCCNS(=O)(=O)c1ccc2c(c1)oc(=O)n2CC(=O)OCC", "hERG current change (%, negative = inhibition) at 1uM": 10.3}
{"smiles": "O=C(NC1CCN(Cc2ccccc2)CC1)C1CCN(S(=O)(=O)c2ccc(Cl)cc2)CC1", "hERG current change (%, negative = inhibition) at 1uM": -16.9}
{"smiles": "COc1cccc(NC(=O)CNS(=O)(=O)c2ccc3nc(C)sc3c2)c1", "hERG current change (%, negative = inhibition) at 1uM": 14.5}
{"smiles": "O=C(NC(CC(=O)N1CCN(c2ccccc2)CC1)c1ccccc1)c1ccccc1Cl", "note": "(stereo not shown)", "hERG current change (%, negative = inhibition) at 1uM": -19.6}
{"smiles": "O=C1CC2(CCN(C(=O)c3ccc(F)cc3)CC2)Oc2ccccc21", "hERG current change (%, negative = inhibition) at 1uM": -42.2}
{"smiles": "COC(=O)c1ccc(Cn2cnc3c(cnn3-c3ccc(C)c(C)c3)c2=O)o1", "hERG current change (%, negative = inhibition) at 1uM": 7.86}
{"smiles": "COc1ccc(C2=NN(C(=O)CSc3nnc(C)c(=O)n3N)C(c3ccco3)C2)cc1", "note": "(stereo not shown)", "hERG current change (%, negative = inhibition) at 1uM": -0.0705}
{"smiles": "CN(C)/C=N/c1ncc(C(=O)c2ccc(Cl)cc2Cl)s1", "hERG current change (%, negative = inhibition) at 1uM": -4.09}
{"smiles": "Cc1ccc(-c2cn(-c3ccc(OC(F)F)cc3)c3[n+]2CCCCC3)cc1.[Br-]", "hERG current change (%, negative = inhibition) at 1uM": -13.3}
{"smiles": "OCC[N+]12CCC(CC1)C(C(O)(c1ccccc1)c1ccccc1)C2", "note": "(stereo not shown)", "hERG current change (%, negative = inhibition) at 1uM": 15.2}
{"smiles": "CCCCN(C)CCCNC(=O)c1cn(C)c2ccc(S(=O)(=O)N(C)C3CCCCC3)cc2c1=O", "hERG current change (%, negative = inhibition) at 1uM": -45.6}
{"smiles": "O=C(CSc1ccc2nnc(-c3ccccc3)n2n1)NCc1ccco1", "hERG current change (%, negative = inhibition) at 1uM": -65.8}
{"smiles": "C=CCNC(=O)C1CCN(c2ccc(S(=O)(=O)N3CCOCC3)cc2[N+](=O)[O-])CC1", "hERG current change (%, negative = inhibition) at 1uM": -2.79}
{"smiles": "Cc1cccc(NC(=S)N/N=C/c2ccc([N+](=O)[O-])s2)c1", "hERG current change (%, negative = inhibition) at 1uM": 11.2}
{"smiles": "Cc1c(C(=O)Nc2c(F)cccc2F)sc2ncnc(N3CCN(c4ccccc4)CC3)c12", "hERG current change (%, negative = inhibition) at 1uM": 4.01}
{"smiles": "Cc1nonc1NC(=O)CSc1nnc(-c2ccoc2C)n1C", "hERG current change (%, negative = inhibition) at 1uM": 9.71}
{"smiles": "CC1CN(C)C(C)CC1OC(=O)C(c1ccccc1)c1ccccc1", "note": "(stereo not shown)", "hERG current change (%, negative = inhibition) at 1uM": -68.3}
{"smiles": "CC(=O)Nc1ccc(N/C=C(\\C#N)S(=O)(=O)c2ccc(Cl)cc2)cc1", "hERG current change (%, negative = inhibition) at 1uM": 11.1}
{"smiles": "C=CCN(CC(O)c1cccc([N+](=O)[O-])c1)C(C)CCc1ccccc1.Cl", "note": "(stereo not shown)", "hERG current change (%, negative = inhibition) at 1uM": -9.83}
{"smiles": "N=c1c(C(=O)NCc2ccc(F)cc2)cc2c(=O)n3ccccc3nc2n1Cc1ccco1", "hERG current change (%, negative = inhibition) at 1uM": -85}
{"smiles": "O=S(=O)(c1ccc(Br)s1)N1CCN(c2ccnc3cc(Cl)ccc23)CC1", "hERG current change (%, negative = inhibition) at 1uM": 6.07}
{"smiles": "c1ccc(-c2nc(NCCCN3CCOCC3)c3ccccc3n2)cc1", "hERG current change (%, negative = inhibition) at 1uM": 3.18}
